Source: the supplement of paper PMC4100887
Counter-ions that a name gives are not always drawn. ± gives the standard deviation of the averaged measurements.

Key:
[1] = system: IMR-90; assay: relative cell viability (ATPlite) vs untreated control (fraction); higher = less toxic; details: 1 µM; 72 h
[2] = system: K562; assay: as above; details: 1 µM; 72 h
[3] = system: K562; assay: relative cell viability (ATPlite) vs untreated control, with imatinib (fraction); higher = less toxic; details: 1 µM; 72 h; imatinib 0.125 µM

Row | SMILES | relative cell viability [1] | relative cell viability [2] | relative cell viability [3]
1 | N#CCCc1ccc2c(c1)-c1[nH]c3ccc([N+](=O)[O-])cc3c1CC(=O)N2 [Alsterpaullone, 2-Cyanoethyl] | 1 ± 0.039 | 0.307 ± 0.05 | 0.153 ± 0.036
2 | Nc1ccc(-c2cccc3c(=O)cc(N4CCOCC4)oc23)cc1 | 0.822 ± 0.13 | 0.79 ± 0.094 | 0.627 ± 0.056
3 | c1nc2c(NC3CCCCC3)nc(Nc3ccc(N4CCOCC4)cc3)nc2[nH]1 [Reversine] | 0.936 ± 0.08 | 0.578 ± 0.048 | 0.398 ± 0.075
4 | CC(C)[C@H](CO)Nc1nc(Nc2cc(N)cc(Cl)c2)c2ncn(C(C)C)c2n1 [Aminopurvalanol A] | 0.837 ± 0.084 | 0.916 ± 0.037 | 0.796 ± 0.025
5 | O=[N+]([O-])c1ccc(-c2nc(-c3ccc(F)cc3)c(-c3ccncc3)[nH]2)cc1 | 1.05 ± 0.089 | 0.774 ± 0.031 | 0.693 ± 0.039
6 | Cc1cc2ncc(-c3ccccc3)nc2cc1C | 0.969 ± 0.069 | 0.836 ± 0.094 | 0.719 ± 0.05
7 | O=C1NC(=O)C(c2cn(CCCO)c3ncccc23)=C1c1cnccn1 [GSK-3b Inhibitor XI] | 1.02 ± 0.054 | 0.915 ± 0.075 | 0.757 ± 0.046
8 | O=C1C(=Cc2ccc(O)cc2)C2=Nc3ccccc3C2=C1C1=C2C(=Nc3ccccc32)C(=Cc2ccc(O)cc2)C1=O [Scytonemin, Lyngbya sp.] | 0.834 ± 0.054 | 0.986 ± 0.052 | 0.821 ± 0.089
9 | CC[C@@H](CO)Nc1nc(NCc2ccc(-c3ccccn3)cc2)c2ncn(C(C)C)c2n1 [CR8, (S)-Isomer] | 0.107 ± 0.035 | 0.0828 ± 0.015 | 0.0705 ± 0.018
10 | Cc1cncc2cccc(S(=O)(=O)N3CCCN(C(=O)CN)C[C@@H]3C)c12 [Rho Kinase Inhibitor IV] | 1.05 ± 0.12 | 0.809 ± 0.065 | 0.669 ± 0.031
11 | COc1ccc(-c2cnc3c(-c4ccsc4)cnn3c2)cc1 [VEGF Receptor 2 Kinase Inhibitor IV] | 0.993 ± 0.1 | 0.893 ± 0.072 | 0.726 ± 0.067
12 | Cn1nc2c3c(cccc31)C(=O)c1ccccc1-2 [JNK Inhibitor, Negative Control] | 1.02 ± 0.11 | 0.869 ± 0.083 | 0.733 ± 0.038
13 | c1ccc2c(-c3ccncc3)c[nH]c2c1 [Rho Kinase Inhibitor III, Rockout] | 0.814 ± 0.19 | 0.833 ± 0.097 | 0.683 ± 0.029
14 | CCN(CC)CCNC(=O)c1c(C)[nH]c(/C=C2\C(=O)Nc3ccc(Cl)cc32)c1C | 0.92 ± 0.082 | 0.909 ± 0.062 | 0.799 ± 0.052
15 | Cc1cc(C=C2C(=O)C=CC2=O)cc(C)c1O | 0.928 ± 0.045 | 0.736 ± 0.16 | 0.595 ± 0.12
16 | CO[C@H]1C[C@@H]2CC[C@@H](C)[C@@](O)(O2)C(=O)C(=O)N2CCCC[C@H]2C(=O)O[C@H]([C@H](C)C[C@@H]2CC[C@@H](O)[C@H](OC)C2)CC(=O)[C@H](C)/C=C(\C)[C@@H](O)[C@@H](OC)C(=O)[C@H](C)C[C@H](C)/C=C/C=C/C=C/1C [Rapamycin] | 0.598 ± 0.075 | 0.585 ± 0.032 | 0.481 ± 0.036
17 | CC(=O)c1ccc(N2CCOCC2)cc1O [DNA-PK Inhibitor III] | 1.02 ± 0.093 | 0.878 ± 0.059 | 0.782 ± 0.027
18 | CC[C@H](CO)Nc1nc(NCc2ccccc2O)c2ncn(C(C)C)c2n1 [Olomoucine II] | 1.07 ± 0.073 | 0.758 ± 0.02 | 0.715 ± 0.028
19 | N#Cc1c(C2CCNCC2)cc(-c2c(O)cccc2OCC2CC2)nc1N [IKK-2 Inhibitor VIII] | 1.01 ± 0.12 | 0.871 ± 0.048 | 0.718 ± 0.021
20 | Cn1cc(C2=C(c3cn(CCCSC(=N)N)c4ccccc34)C(=O)NC2=O)c2ccccc21 | 0.967 ± 0.2 | 0.834 ± 0.1 | 0.733 ± 0.062

Row | SMILES | relative cell viability [1] | relative cell viability [2] | relative cell viability [3]
21 | O=C1NC(=O)C(c2c[nH]c3ccccc23)=C1c1c[nH]c2ccccc12 [Bisindolylmaleimide IV] | 0.826 ± 0.14 | 0.936 ± 0.053 | 0.851 ± 0.024
22 | COc1cc2ncnc(Nc3ccc(NC(=O)c4ccccc4)cc3)c2cc1OC [Aurora Kinase Inhibitor II] | 0.92 ± 0.071 | 0.909 ± 0.055 | 0.783 ± 0.027
23 | N#C/C(=C(/N)Sc1ccccc1N)c1cccc(C(O)c2ccncc2)c1 (stereo not given) [MEK Inhibitor I] | 1.02 ± 0.1 | 0.732 ± 0.045 | 0.581 ± 0.03
24 | O=C(Nc1cccc(Nc2nccc(Nc3cccc(C(F)(F)F)c3)n2)c1)C1CC1 [Aurora Kinase Inhibitor III] | 0.892 ± 0.074 | 0.892 ± 0.044 | 0.755 ± 0.05
25 | NC(=O)c1ccc2nc(-c3ccc(Oc4ccc(Cl)cc4)cc3)[nH]c2c1 [Chk2 Inhibitor II] | 1.05 ± 0.097 | 0.778 ± 0.061 | 0.681 ± 0.027
26 | O=C(c1ccccc1)c1ccc(N2CCOCC2)cc1O [DNA-PK Inhibitor V] | 1.01 ± 0.094 | 0.878 ± 0.066 | 0.756 ± 0.03
27 | O=C(O)c1ccc2c3c1cccc3c(=O)n1c3ccccc3nc21 | 0.961 ± 0.12 | 0.947 ± 0.051 | 0.811 ± 0.088
28 | CCCCc1c(-c2ccc(OC)cc2)[nH]c2nccnc12 [Aloisine, RP106] | 0.897 ± 0.069 | 0.929 ± 0.046 | 0.819 ± 0.05
29 | NC(=O)Nc1cc(-c2ccccc2)sc1C(N)=O [IKK-2 Inhibitor XI] | 0.982 ± 0.094 | 0.983 ± 0.09 | 0.802 ± 0.037
30 | COc1cc(SC)ccc1C(=O)N1CCC(Cc2ccccc2)CC1 [p38 MAP Kinase Inhibitor VI, JX401] | 1.03 ± 0.094 | 0.807 ± 0.042 | 0.716 ± 0.023
31 | O=C(Nc1ccc(Cl)cc1)c1ccccc1NCc1ccncc1 [VEGF Receptor Tyrosine Kinase Inhibitor II] | 0.987 ± 0.064 | 0.852 ± 0.056 | 0.802 ± 0.036
32 | CC(C)[C@H](CO)Nc1nc(Nc2cccc(Cl)c2)c2ncn(C(C)C)c2n1 [Purvalanol A] | 1.04 ± 0.11 | 0.885 ± 0.065 | 0.75 ± 0.072
33 | Cc1ccc([N+](=O)[O-])cc1S(=O)(=O)N(C)/N=C/c1cnc2ccc(Br)cn12 [PI 3-Kα Inhibitor VIII] | 0.166 ± 0.031 | 0.763 ± 0.071 | 0.681 ± 0.044
34 | Nc1n[nH]c(N)c1N=Nc1ccc(O)cc1 [Cdk9 Inhibitor II] | 0.93 ± 0.099 | 0.839 ± 0.073 | 0.765 ± 0.035
35 | CC(C)(C)c1ccc(S(=O)(=O)Nc2ccc(-n3ccnc3)cc2)cc1 [Stem-Cell Factor/c-Kit Inhibitor, ISCK03] | 0.897 ± 0.068 | 0.818 ± 0.096 | 0.742 ± 0.038
36 | CCOc1nc(NC(=O)Cc2cc(OC)ccc2OC)cc(N)c1C#N [JNK Inhibitor VIII] | 0.992 ± 0.081 | 0.983 ± 0.035 | 0.769 ± 0.053
37 | COc1cc2ncnc(Nc3ccc(Oc4ccccc4)cc3)c2cc1OC [Src Kinase Inhibitor I] | 0.956 ± 0.063 | 0.839 ± 0.088 | 0.692 ± 0.05
38 | COc1ccc2c(c1)c1c3c(c4c5ccccc5n(C)c4c1n2CC(O)CN(C)C)C(=O)NC3=O (stereo not given) [Gö 7874, Hydrochloride] | 0.87 ± 0.034 | 0.901 ± 0.025 | 0.775 ± 0.031
39 | Brc1c(Br)c(Br)c2n[nH]nc2c1Br [Casein Kinase II Inhibitor I] | 1 ± 0.059 | 0.952 ± 0.068 | 0.833 ± 0.03
40 | O=Nc1c(-c2c(O)[nH]c3cc(Br)ccc23)[nH]c2ccccc12 [GSK-3 Inhibitor IX] | 0.935 ± 0.077 | 0.779 ± 0.036 | 0.599 ± 0.044

Row | SMILES | relative cell viability [1] | relative cell viability [2] | relative cell viability [3]
41 | O=C1Cc2c([nH]c3ccc([N+](=O)[O-])cc23)-c2ccccc2N1 [Alsterpaullone] | 0.946 ± 0.067 | 0.906 ± 0.074 | 0.812 ± 0.026
42 | Fc1ccc(-c2nc3n(c2-c2ccncc2)CCS3)cc1 | 0.999 ± 0.12 | 0.845 ± 0.071 | 0.737 ± 0.058
43 | COc1ccc(COc2ccc(Cc3cnc(N)nc3N)cc2OC)cc1 [cFMS Receptor Tyrosine Kinase Inhibitor] | 1.05 ± 0.12 | 0.789 ± 0.061 | 0.699 ± 0.007
44 | N#CC(c1ccnc(NCCc2cccnc2)n1)c1nc2ccccc2s1 (stereo not given) [JNK Inhibitor V] | 1.01 ± 0.077 | 0.851 ± 0.092 | 0.703 ± 0.056
45 | CN[C@@H]1C[C@H]2O[C@@](C)([C@@H]1OC)n1c3ccccc3c3c4c(c5c6ccccc6n2c5c31)C(=O)N[C@H]4O | 0.101 ± 0.021 | 0.18 ± 0.048 | 0.14 ± 0.026
46 | O=c1cc(N2CCOCC2)oc2c1ccc1ccccc12 [DNA-PK Inhibitor II] | 1 ± 0.061 | 0.815 ± 0.041 | 0.754 ± 0.023
47 | CCCCCCCCCCCCCCCCn1cc[n+](Cc2ccccc2)c1C [eEF-2 Kinase Inhibitor, NH125] | 0.948 ± 0.11 | 0.506 ± 0.092 | 0.401 ± 0.1
48 | CCCC(=O)Oc1ccc2[nH]c(C(=O)c3cc4ccccc4[nH]3)cc2c1 [PDGF Receptor Tyrosine Kinase Inhibitor II] | 1.01 ± 0.064 | 0.812 ± 0.097 | 0.77 ± 0.025
49 | Cc1ccc(NC2=CC(=O)c3sc(C)nc3C2=O)cc1 [Cdk4 Inhibitor III] | 0.997 ± 0.032 | 0.782 ± 0.1 | 0.685 ± 0.14
50 | O=c1c(O)c(-c2ccc(O)c(O)c2)oc2cc(O)c(O)c(O)c12 [Quercetagetin] | 0.88 ± 0.16 | 0.799 ± 0.086 | 0.64 ± 0.025
51 | N#Cc1cc([N+](=O)[O-])c2sc(C(N)=O)[n+]([O-])c2c1 [Polo-like Kinase Inhibitor II, BTO-1] | 1.01 ± 0.12 | 0.88 ± 0.081 | 0.709 ± 0.056
52 | CCOC(=O)c1c(C)[nH]c(/C=C2\C(=O)Nc3ccccc32)c1C [VEGF Receptor 2 Kinase Inhibitor I] | 0.961 ± 0.063 | 0.996 ± 0.047 | 0.845 ± 0.075
53 | Cn1c(O)c(-c2[nH]c3ccccc3c2N=O)c2ccc(Br)cc21 [GSK-3 Inhibitor IX, Control, MeBIO] | 0.976 ± 0.047 | 0.964 ± 0.014 | 0.8454 ± 0.0073
54 | O=C(Nc1cc(C(F)(F)F)cc(C(F)(F)F)c1)c1cc(Cl)ccc1O [IKK-2 Inhibitor V] | 0.878 ± 0.28 | 0.505 ± 0.03 | 0.477 ± 0.011
55 | COc1cc2ncn(-c3cc(OCc4ccccc4S(C)(=O)=O)c(C#N)s3)c2cc1OC [IKK-3 Inhibitor IX] | 1.02 ± 0.11 | 0.843 ± 0.084 | 0.764 ± 0.036
56 | NCCCn1cc(C2=C(c3c[nH]c4ccccc34)C(=O)NC2=O)c2ccccc21 [Bisindolylmaleimide III, Hydrochloride] | 1.06 ± 0.088 | 0.88 ± 0.058 | 0.776 ± 0.042
57 | Nc1nc(Nc2ccc(S(N)(=O)=O)cc2)nn1C(=S)Nc1c(F)cccc1F [Cdk1/2 Inhibitor III] | 1.11 ± 0.082 | 0.0545 ± 0.0021 | 0.0471 ± 0.0048
58 | O=C(Nc1ccncc1)Nc1c(Cl)cc(Cl)cc1Cl [Rho Kinase Inhibitor II] | 1.08 ± 0.11 | 0.856 ± 0.056 | 0.743 ± 0.03
59 | COc1cc2ncnc(Nc3ccc(O)c(Br)c3)c2cc1OC [JAK3 Inhibitor II] | 1.01 ± 0.09 | 0.815 ± 0.037 | 0.717 ± 0.032
60 | CN1C(=O)C(Cc2c[nH]c3ccccc23)NC1=S (stereo not given) [Necrostatin-1] | 0.915 ± 0.058 | 0.921 ± 0.1 | 0.785 ± 0.044
